Screening data deposited in PubChem by National Center for Advancing Translational Sciences (NCATS).
FLuc counter – qHTS profiling assay for firefly luciferase inhibitor/activator using purifed enzyme and Km concentrations of substrates (counterscreen for miR-21 project). Luciferin 4-monooxygenase (Photinus pyralis), P08659. purified FLuc, Km substrates, luminescence inhibition. Potency, µM (highest dose often 57.5 µM), for the others: top-dose activity change, negative = inhibition, hits mostly inhibitors. actives 6.9% (n = 360,000). AID 588342, 2011;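 note: plate controls were vehicle for no effect and reference inhibitor for full effect; nearly all actives have a fitted effect of over 55% in size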
Target sequence (P08659 whole entry, looked up): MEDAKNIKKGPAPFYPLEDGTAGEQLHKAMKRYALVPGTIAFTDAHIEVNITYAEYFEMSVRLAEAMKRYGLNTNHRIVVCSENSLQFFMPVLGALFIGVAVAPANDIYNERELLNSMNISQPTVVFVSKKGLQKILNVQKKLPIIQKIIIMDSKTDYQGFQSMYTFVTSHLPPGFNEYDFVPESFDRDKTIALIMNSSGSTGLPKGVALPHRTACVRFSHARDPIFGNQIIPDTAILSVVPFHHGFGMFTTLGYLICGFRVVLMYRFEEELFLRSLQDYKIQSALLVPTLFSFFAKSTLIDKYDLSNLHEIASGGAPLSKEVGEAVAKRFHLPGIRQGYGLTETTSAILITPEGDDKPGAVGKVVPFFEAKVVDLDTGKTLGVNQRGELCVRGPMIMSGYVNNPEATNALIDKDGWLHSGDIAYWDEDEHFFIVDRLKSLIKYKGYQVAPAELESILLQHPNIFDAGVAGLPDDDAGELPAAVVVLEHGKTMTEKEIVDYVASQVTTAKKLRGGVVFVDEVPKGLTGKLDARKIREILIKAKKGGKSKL
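Purified P. pyralis luciferase (10nM final) with 10uM D-luciferin and 10uM ATP (Km levels) in 50mM Tris acetate pH 7.5, 10mM Mg acetate, 0.01% Tween-20, 0.05% BSA; qHTS 6-point titration, ~60 µM downward; luminescence read.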
NPC1 promoter act – qHTS Assay for NPC1 Promoter Activators | Huh7 NPC1 promoter luciferase reporter, 24 h | Potency, µM (series often up to 9.22 µM), inactives show top-dose activation, actives largely listed as activators | actives 2.4% (n = 320,000) | AID 485313, 2010; note: % of control where 0% means no effect; nearly all actives have a fitted effect of over 60% in size
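Stable NPC1-promoter luciferase Huh7 line; cpd (DMSO) 24 h, 37 °C, 5% CO2; Amplite luciferase reagent 10 min RT; luminescence readout. qHTS format.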
Rab9 promoter act – qHTS Assay for Rab9 Promoter Activators | Huh7 Rab9 promoter-luciferase reporter, luminescence, 24 h | Potency, µM (series often up to 9.22 µM), without a hit: at the top dose activation, negative = inhibition, usual class: activators | actives 2.8% (n = 320,000); note: % of control where 0% means no effect; nearly all actives have a fitted effect of over 60% in size
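Luminescence from Amplite-detected luciferase (10 minutes, ambient) reports Rab9 promoter activation. Before that, stable Rab9-luciferase Huh7 cells (1500/well, reduced-serum OP-MEM I plus 10% FBS) were exposed to compound for 24 hours at 37C.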
KinaseGlo FLuc – Counterscreen for Luciferase (Kinase-Glo TM) Inhibition. actives 0.28% (n = 200,000). AID 1379, 2008. Luciferin 4-monooxygenase (Photuris pensylvanica), Q27757. Potency, µM (highest dose often 38.3 µM), inactives show at the top dose activity change, negative = inhibition, usual class: inhibitors. Kinase-Glo luciferase, ATP luminescence, 8 min; note: % is set by controls: 0 for no effect and ±100 for the full control effect; nearly all actives have a fitted effect of over 60% in size
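Inhibition of Kinase-Glo luciferase light generation was assessed at 10 uM ATP in pH 7.2 imidazole buffer, with luminescence measured after eight minutes at ambient temperature.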
SMN2 splice enh – qHTS Assay for Enhancers of SMN2 Splice Variant Expression | actives 2.8% (n = 210,000) | Potency, µM (top dose mostly 46.1 µM), inactives show at the highest dose activity change, positive = activation, most hits filed as activators | HEK293 SMN2-luciferase splicing reporter, luminescence, 30-36 h; note: % of control where 0% means no effect; nearly all actives have a fitted effect of over 55% in size
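HEK293 cells carry an SMN2 […]–luciferase reporter in which exon 7 inclusion puts luciferase in frame. Cells were plated 10-12 h before compound addition, then incubated 30-36 h at 37C. ONE-Glo luminescence was read; sodium butyrate at 4.5 mM final served as control.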
ELG1 genotoxic – qHTS screen for small molecules that induce genotoxicity in human embryonic kidney (HEK293T) cells expressing luciferase-tagged ELG1; HEK293T ELG1-luciferase reporter, luminescence, 16 h; Potency, µM (top dose mostly 46 µM), inactives show at the top dose activity change, positive = activation, hits mostly activators; actives 1.3% (n = 330,000); AID 504466, 2011; note: % of control where 0% means no effect; nearly all actives have a fitted effect of over 60% in size
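ELG1-luciferase HEK293T cells, 2,000/well; compound pinned in; 16 hr, 37 °C, 5% CO2; ONE-Glo, 30 min RT; luminescence on CCD imager.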
Numbers without * were called inactive; [ ] = remark or other dose. An excerpt weighted towards active compounds, which were near 7.5% of everything screened. Calls come from the whole dose curve; as a rule, active = well fitted curve in the direction sought with a large enough effect; inconclusive = small, poorly fitted or top-dose-only effect, or another doubt; inactive = no such curve, though single readings can be large; an effect the other way counts as inactive or inconclusive. Potency is the fitted concentration of half-maximal effect.

Screening COc1ccc(/C=C2\SC(=Nc3ccccc3)NC2=O)cc1 returned FLuc counter 7.6µM*, NPC1 promoter act -5%, Rab9 promoter act 4% and ELG1 genotoxic 7%.
Screening O=C(Nc1nnc(N2CCCC2)s1)Nc1cc(F)ccc1F returned FLuc counter -10%.
Cc1ccc(NC(=O)c2ccc(OCC3CCCO3)cc2)c(C)c1 (stereo not given) was read as FLuc counter inconclusive, NPC1 promoter act 21%, Rab9 promoter act inconclusive, KinaseGlo FLuc -2%, SMN2 splice enh inconclusive and ELG1 genotoxic 14%.
Screening COC(=O)c1c(NC(=O)CC2SC(N)=NC2=O)sc(C)c1C (stereo not given) returned FLuc counter -15%, NPC1 promoter act 0%, Rab9 promoter act 0%, KinaseGlo FLuc 1%, SMN2 splice enh 3% and ELG1 genotoxic 0%.
Screening COc1ccccc1OCC(=O)Nc1ccccn1 returned FLuc counter 3.4µM*, NPC1 promoter act inconclusive, Rab9 promoter act 3.2µM* and ELG1 genotoxic 2.1µM*.
Screening Cc1ccc(NC(=O)c2ccc(C)cc2)cc1 returned FLuc counter 0.85µM*, NPC1 promoter act 0.45µM*, Rab9 promoter act 0.25µM* and ELG1 genotoxic inconclusive.
CC(C)c1ccc(OCc2cccc(C(=O)N/N=C/c3cccnc3)c2)cc1 was read as FLuc counter 0.85µM*, NPC1 promoter act 0.28µM*, Rab9 promoter act inconclusive, KinaseGlo FLuc -4%, SMN2 splice enh 0.22µM* and ELG1 genotoxic 0.46µM*.
Screening Cc1cc(OCC(=O)N(C)Cc2ccccc2)ccc1Br returned FLuc counter 17µM*, NPC1 promoter act inconclusive, Rab9 promoter act inconclusive and ELG1 genotoxic 8%.
`O=C(c1ccc(F)cc1F)N1CCCC(c2nc(-c3cccs3)no2)C1` (stereo not given) gave FLuc counter -4%, NPC1 promoter act 1%, Rab9 promoter act 2% and ELG1 genotoxic -5%.
Cc1ccc(NC(=O)N2CCCC(c3ccccc3)C2)cc1 (stereo not given) was read as FLuc counter 12µM*, NPC1 promoter act 2%, Rab9 promoter act 23% and ELG1 genotoxic 2%.
For O=c1c2ccccc2sn1-c1ccc(S(=O)(=O)N2CCCC2)cc1 the results were FLuc counter 4.8µM*, NPC1 promoter act 9%, Rab9 promoter act 21%, KinaseGlo FLuc -3%, SMN2 splice enh -7% and ELG1 genotoxic 0%.
Cn1cccc1-c1cc(C(=O)N/N=C/c2ccc(Cl)cc2)[nH]n1 was read as FLuc counter inconclusive, NPC1 promoter act 3%, Rab9 promoter act -3% and ELG1 genotoxic -2%.
For O=c1c2cc(-c3ccccc3)sc2nc2n1CCC2 the results were FLuc counter 3µM*, NPC1 promoter act 0.5µM*, Rab9 promoter act 0.63µM*, KinaseGlo FLuc -14%, SMN2 splice enh 3.2µM* and ELG1 genotoxic 1.2µM*.
CCOC(=O)C1CCCN(C(=O)c2cc(COc3ccc(C)nc3)on2)C1 (stereo not given) was read as FLuc counter inconclusive, NPC1 promoter act 16%, Rab9 promoter act 17% and ELG1 genotoxic -2%.
COc1ccc(C(=O)NCc2ccc(-c3nc4ccccc4s3)cc2)cc1 was read as FLuc counter 2.4µM*, NPC1 promoter act 24%, Rab9 promoter act 22%, KinaseGlo FLuc -1%, SMN2 splice enh -6% and ELG1 genotoxic -1%.
Screening COc1ccc(-c2cc(C(=O)NCC3CCCO3)c3cc(C(C)C)ccc3n2)cc1 (stereo not given) returned FLuc counter inconclusive, NPC1 promoter act -2%, Rab9 promoter act -1% and ELG1 genotoxic -1%[9.26 µM].
`O=C(/C=C/c1ccc(Br)cc1)c1ccc(NC2=NCCCS2)cc1` gave FLuc counter inconclusive, NPC1 promoter act 1%, Rab9 promoter act -4%, KinaseGlo FLuc -11% and ELG1 genotoxic -14%.
For Cc1ccc2oc(-c3cccc(NC(=S)NC(=O)c4cccs4)c3)nc2c1 the results were FLuc counter 11µM*, NPC1 promoter act 24%, Rab9 promoter act 22%, KinaseGlo FLuc -1%, SMN2 splice enh 1%[1.84 µM] and ELG1 genotoxic inconclusive.
Screening Nc1nc2ccc([N+](=O)[O-])cc2s1 returned SMN2 splice enh -5%.
`O=C(CSCc1cccc(Br)c1)NC1CC1` gave FLuc counter -6%, NPC1 promoter act -1%, Rab9 promoter act 5%, KinaseGlo FLuc -3%, SMN2 splice enh 3% and ELG1 genotoxic 2%.
Screening Cc1nc2ccccc2c(=O)n1-c1ccc(NC(=O)c2ccccc2[N+](=O)[O-])cc1 returned FLuc counter -1%.
Screening NS(=O)(=O)c1ccc(N/N=C/c2cn(-c3ccccc3)nc2-c2cccs2)cc1 returned FLuc counter 11µM*, NPC1 promoter act 4%, Rab9 promoter act 11% and ELG1 genotoxic -1%.
For CNc1nc(N)c([N+](=O)[O-])c(Nc2ccccc2OC)n1 the results were FLuc counter -4%, NPC1 promoter act -4%, Rab9 promoter act -2% and ELG1 genotoxic 1%.
For O=C(/C=C/c1cccs1)Nc1ccc(Br)cn1 the results were FLuc counter 3µM*, NPC1 promoter act inconclusive, Rab9 promoter act inconclusive, KinaseGlo FLuc -3%, SMN2 splice enh 14µM* and ELG1 genotoxic 9.2µM*.
For COc1ccc(-c2cc(C(=O)Nc3ccccc3)on2)cc1 the results were FLuc counter 0.54µM*, NPC1 promoter act 0%, Rab9 promoter act 3%, KinaseGlo FLuc inconclusive, SMN2 splice enh inconclusive and ELG1 genotoxic inconclusive.
N/C(=N\OC(=O)c1cccc2ccccc12)c1cccc([N+](=O)[O-])c1 was read as FLuc counter inconclusive, NPC1 promoter act 12%, Rab9 promoter act 15%, KinaseGlo FLuc 0%, SMN2 splice enh 13% and ELG1 genotoxic 1%.
`CCNc1nc(N)nc(Oc2ccc(C(=O)OC)cc2)n1` gave FLuc counter 19µM*, NPC1 promoter act inconclusive, Rab9 promoter act 3.2µM*, KinaseGlo FLuc -2%, SMN2 splice enh 25µM* and ELG1 genotoxic 12µM*.
`Cc1ccc(Nc2ncnc3c2nc2n3CCCC2)c(Br)c1` gave FLuc counter 3.8µM*.
